# In PubChem BioAssay:
# Activity calls are given as the source filed them.
# Key:
# [1] = optical density shifts of acrAB sulA E. coli – strain DRC41, OD650, 48 h, E. coli filamentation inducer project, primary screen (AID 1152); details: higher = more signal, called active from +8 up or from −8 down;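 also: E. coli MC1000 strain DRC41 lacking acrAB efflux pump and sulA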
# [2] = probe aLefty1 binding on compound microarray – biochemical, small-molecule microarray, 635/667 nm fluorescence, primary screen (AID 1153); details: higher = more signal;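 also: score merges spot fluorescence with signal-to-noise ratio from the scanned slide images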
# [3] = plasmodial surface anion channel blockers, osmotic lysis – cell-based, P. falciparum Indochina, OD700, 1 h, primary screen (AID 1154); details: P. falciparum Indochina infected RBC osmotic lysis, higher = more signal, called active from +8 up or from −8 down
# [4] = plasmodial surface anion channel blockers, osmotic lysis – cell-based, P. falciparum Indochina, OD700, 2 h, primary screen (AID 1155);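 also: lysis reports solute entry through the parasite surface anion channel PSAC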; details: P. falciparum Indochina infected erythrocytes, higher = more signal, called active from +8 up or from −8 down
# [5] = changes in parasitized red cell lysis, either direction – P. falciparum Indochina, OD700, 3 h, PSAC antagonist project, primary screen (AID 1156); details: P. falciparum-infected erythrocytes, osmotic lysis, higher = more signal, called active from +8 up or from −8 down
# [6] = plasmodial surface anion channel blockers, osmotic lysis – cell-based, P. falciparum Indochina, OD700, 18 h, primary screen (AID 1157); details: P. falciparum Indochina infected erythrocytes, osmotic lysis OD700, 18 h; higher = more signal, called active from +8 up or from −8 down
# [7] = S6 kinase pathway phospho-S6 level changes – cell-based, A549, cytoblot, luminescence, serum-stimulated, primary screen (AID 1158); details: 5 h, higher = more signal;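 also: serum-stimulated A549 lung adenocarcinoma cells; signal is phosphorylated S6 detected by cytoblot immunostaining with HRP secondary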
# [8] = molecular target: NADPH oxidase 2 (Homo sapiens) (UniProt P04839); assay: compounds shifting NOX2 Amplex Red fluorescence – cell-based, HEK293-NOX2, PMA-stimulated, NOX inhibitor project, primary screen (AID 1159); details: 45 min, higher = more signal, called active from +8 up or from −8 down; also: test concentration not given here
# Sequence of NADPH oxidase 2 (Homo sapiens) (P04839 whole entry, looked up): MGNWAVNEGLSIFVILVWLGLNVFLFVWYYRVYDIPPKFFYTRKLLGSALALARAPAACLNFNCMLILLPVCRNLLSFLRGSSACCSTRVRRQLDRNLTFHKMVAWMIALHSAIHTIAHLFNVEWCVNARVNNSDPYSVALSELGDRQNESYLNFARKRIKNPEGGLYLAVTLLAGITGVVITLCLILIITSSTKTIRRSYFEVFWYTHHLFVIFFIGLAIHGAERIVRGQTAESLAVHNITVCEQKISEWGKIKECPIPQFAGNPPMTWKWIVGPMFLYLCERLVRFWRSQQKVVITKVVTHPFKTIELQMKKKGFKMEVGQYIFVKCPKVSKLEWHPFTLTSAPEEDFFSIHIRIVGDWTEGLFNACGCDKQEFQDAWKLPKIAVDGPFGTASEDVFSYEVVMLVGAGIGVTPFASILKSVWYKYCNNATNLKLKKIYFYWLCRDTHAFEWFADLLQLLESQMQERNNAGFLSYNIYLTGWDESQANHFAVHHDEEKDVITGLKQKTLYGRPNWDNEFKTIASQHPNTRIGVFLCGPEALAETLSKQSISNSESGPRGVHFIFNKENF
# [9] = molecular target: NADPH oxidase 4 (Homo sapiens) (UniProt Q9NPH5); assay: compounds shifting NOX4 Amplex Red fluorescence – cell-based, HEK293-NOX4, tetracycline-induced, NOX inhibitor project, primary screen (AID 1160); details: HEK293-NOX4, Amplex Red H2O2 fluorescence, 45 min; higher = more signal, called active from +8 up or from −8 down
# Sequence of NADPH oxidase 4 (Homo sapiens) (Q9NPH5 whole entry, looked up): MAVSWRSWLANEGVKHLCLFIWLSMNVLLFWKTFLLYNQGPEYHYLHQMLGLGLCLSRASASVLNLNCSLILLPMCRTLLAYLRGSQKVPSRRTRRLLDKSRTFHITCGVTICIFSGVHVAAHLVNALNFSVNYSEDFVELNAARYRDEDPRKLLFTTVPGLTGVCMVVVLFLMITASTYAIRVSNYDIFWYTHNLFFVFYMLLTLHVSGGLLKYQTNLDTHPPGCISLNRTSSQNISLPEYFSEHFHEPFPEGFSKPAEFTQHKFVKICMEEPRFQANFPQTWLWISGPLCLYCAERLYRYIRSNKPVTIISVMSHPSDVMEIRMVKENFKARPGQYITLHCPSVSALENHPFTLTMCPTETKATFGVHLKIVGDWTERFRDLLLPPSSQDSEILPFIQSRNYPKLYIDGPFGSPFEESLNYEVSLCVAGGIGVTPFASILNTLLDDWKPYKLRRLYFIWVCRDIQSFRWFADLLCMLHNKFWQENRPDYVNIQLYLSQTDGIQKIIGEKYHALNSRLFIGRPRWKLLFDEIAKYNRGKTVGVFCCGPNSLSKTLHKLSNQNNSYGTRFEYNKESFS
# [10] = molecular target: NADPH oxidase 5 (Homo sapiens) (UniProt Q96PH1); assay: compounds shifting NOX5 Amplex Red fluorescence – cell-based, HEK293-NOX5, NOX inhibitor project, primary screen (AID 1161); details: HEK293-NOX5, ionomycin, 45 min, higher = more signal
# Sequence of NADPH oxidase 5 (Homo sapiens) (Q96PH1 whole entry, looked up): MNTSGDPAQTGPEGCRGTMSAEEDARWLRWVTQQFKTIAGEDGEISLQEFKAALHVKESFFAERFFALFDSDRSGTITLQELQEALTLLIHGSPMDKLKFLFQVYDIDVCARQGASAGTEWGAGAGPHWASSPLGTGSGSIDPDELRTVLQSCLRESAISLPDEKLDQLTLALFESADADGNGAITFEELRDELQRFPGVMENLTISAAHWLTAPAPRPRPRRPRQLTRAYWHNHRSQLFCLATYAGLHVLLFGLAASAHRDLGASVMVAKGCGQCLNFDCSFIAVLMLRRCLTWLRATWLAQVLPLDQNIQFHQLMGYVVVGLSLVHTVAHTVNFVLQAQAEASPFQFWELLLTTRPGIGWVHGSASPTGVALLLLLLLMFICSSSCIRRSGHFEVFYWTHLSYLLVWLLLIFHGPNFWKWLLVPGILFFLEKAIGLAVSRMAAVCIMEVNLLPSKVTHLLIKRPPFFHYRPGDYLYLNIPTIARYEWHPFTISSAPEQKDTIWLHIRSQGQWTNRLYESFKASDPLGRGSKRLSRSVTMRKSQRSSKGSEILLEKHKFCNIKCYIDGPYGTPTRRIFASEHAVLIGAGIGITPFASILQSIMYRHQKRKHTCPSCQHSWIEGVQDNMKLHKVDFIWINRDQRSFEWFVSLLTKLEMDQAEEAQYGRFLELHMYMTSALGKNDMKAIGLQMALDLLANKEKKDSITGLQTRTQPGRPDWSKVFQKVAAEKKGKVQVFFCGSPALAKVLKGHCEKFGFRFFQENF
Compound,z-score [1],composite z-score [2],z-score [3],z-score [4],z-score [5],z-score [6],z-score [7],z-score [8],z-score [9],z-score [10]
CN(C)C(=O)[C@@]1(CCC(=O)OC(C)(C)C)N=C(c2ccc(OCCCO)cc2)O[C@H]1c1ccccc1,-0.249 (inactive),0.986,15.9 (active),1 (inactive),1.34 (inactive),-0.976 (inactive),0.837,-2.81 (inactive),-0.618 (inactive),-0.698
O=C1OCCC=C[C@H]2OC34C=CCN(c5ccc6ccccc6c5)C(=O)[C@H]3N(CCCCCO)C(=O)[C@@H]4C12 (stereo not given in full),1.3 (inactive),0.831,3.56 (inactive),0.526 (inactive),2 (inactive),0.599 (inactive),-0.37,1.95 (inactive),0.913 (inactive),2.57
COc1ccc([Si](C)(C)[C@H]2[C@H](CCn3cc([C@H](O)c4ccccc4)nn3)O[C@@]3(C(=O)N(Cc4cccc(N5CCC5=O)c4)c4ccccc43)[C@@H]2C)cc1,2.02 (inactive),0.167,9.44 (active),0.475 (inactive),-0.272 (inactive),-0.87 (inactive),1.77,0.0292 (inactive),1.09 (inactive),2.04
N#Cc1ccc(NN2C(C(O)C3CCCCC3)C=CC3C(=O)N(c4ccccc4)C(=O)C32)cc1 (stereo not given),-1.35 (inactive),0.545,13.2 (active),2.67 (inactive),3.79 (inactive),1.49 (inactive),-0.911,-2.02 (inactive),-3.88 (inactive),-3.01
COc1ccc([Si](C)(C)[C@H]2[C@H](CC(=O)N(CCO)Cc3ccccc3)O[C@@]3(C(=O)N(Cc4cccc(N5CCC5=O)c4)c4ccccc43)[C@@H]2C)cc1,2.2 (inactive),0.356,11.6 (active),1.88 (inactive),-0.614 (inactive),-0.356 (inactive),0.408,0.804 (inactive),0.957 (inactive),1.43
[N-]=[N+]=NCc1ccccc1C[C@@]1(C(=O)N2CCOCC2)N=C(c2ccc(OCCCO)cc2)O[C@@H]1c1ccccc1CN=[N+]=[N-],0.562 (inactive),0.429,28.2 (active),21.5 (active),3.05 (inactive),5.86 (inactive),0.0883,-1 (inactive),1.26 (inactive),1.08
COCCOC(=O)N1C(=O)[C@@]2(c3cc(C#CCNC(N)=O)ccc31)[C@H](c1ccc(O)cc1)N1[C@H](c3ccccc3)[C@H](c3ccccc3)OC(=O)[C@H]1[C@@H]2C(=O)Nc1nc2ccccc2s1,3.62 (inactive),0.144,1.13 (inactive),-0.361 (inactive),0.284 (inactive),-0.0972 (inactive),2.46,0.806 (inactive),0.969 (inactive),1.33
Cc1cc(C)c(C(O)C2C=CC3C(=O)N(C)C(=O)C3N2Nc2ccccc2)c(C)c1 (stereo not given),-1.52 (inactive),1.5,0.277 (inactive),0.519 (inactive),-0.168 (inactive),1.03 (inactive),-0.858,-0.802 (inactive),-3.6 (inactive),-1.96
[N-]=[N+]=NCc1ccccc1C[C@@]1(C(=O)NCC(O)CO)N=C(c2ccc(OCCCO)cc2)O[C@@H]1c1ccccc1CN=[N+]=[N-] (stereo not given in full),0.19 (inactive),0.455,27.4 (active),14.6 (active),0.029 (inactive),2.24 (inactive),-0.324,0.266 (inactive),1.54 (inactive),2.31
COc1cc(CO)ccc1OC(C)=O,1.48 (inactive),-0.157,-0.92 (inactive),-1.73 (inactive),-0.798 (inactive),-2.47 (inactive),1.03,-4.55 (inactive),-1.36 (inactive),-0.667
COC(=O)[C@@]1(Cc2ccc(OC)cc2)[C@H]2c3cc(C(=O)N(C)C)n(Cc4c(OC)[nH]cc(C)c4=O)c3C[C@H]2CN1C(=O)c1ccccc1,-0.348 (inactive),0.276,0.275 (inactive),-0.997 (inactive),-0.456 (inactive),-2.25 (inactive),2.46,0.689 (inactive),-0.265 (inactive),-3.64
COC(=O)[C@@]1(Cc2ccc(F)cc2)[C@H]2c3cc(C(=O)N(C)C)n(CCc4ccccn4)c3C[C@H]2CN1C(=O)c1ccccc1,-0.815 (inactive),1.01,1.81 (inactive),-0.0235 (inactive),0.892 (inactive),-1.66 (inactive),0.402,0.831 (inactive),1.03 (inactive),0.234
[N-]=[N+]=NCc1ccccc1C[C@]1(C(=O)NCC(O)CO)N=C(c2ccc(OCCCO)cc2)O[C@H]1c1ccccc1N=[N+]=[N-] (stereo not given in full),0.801 (inactive),0.12,31.1 (active),32.2 (active),2.92 (inactive),3.93 (inactive),0.828,-0.689 (inactive),-0.154 (inactive),-1.77
COCC1=C2[C@@H](CCc3ccccc3)OB(O)C[C@@H]2[C@@H]2C(=O)N(Cc3ccccc3)C(=O)[C@@H]2C1,-0.536 (inactive),-0.0573,1.75 (inactive),-0.0799 (inactive),-0.558 (inactive),0.0831 (inactive),0.533,-0.0858 (inactive),0.552 (inactive),0.974
CC(C)C(=C=CC[C@H](O)c1cccc(OCCO)c1)C[C@H](O)COCc1ccccc1,0.142 (inactive),0.0455,12.8 (active),2.04 (inactive),0.367 (inactive),0.627 (inactive),-0.145,-1.77 (inactive),-0.716 (inactive),-2.13
C=C[C@@H](COC(C)=O)N(Cc1ccccc1[N+](=O)[O-])S(=O)(=O)c1ccc(Br)cc1,1.43 (inactive),-0.339,2.44 (inactive),-0.407 (inactive),-0.885 (inactive),-0.709 (inactive),3.16,-4.3 (inactive),-0.628 (inactive),-1.98
CCCCC(O)C1C=CC2C(=O)N(C3CCCCC3)C(=O)C2N1Nc1ccc(OC)cc1 (stereo not given),-0.436 (inactive),0.366,3 (inactive),1.24 (inactive),0.517 (inactive),0.684 (inactive),-0.62,-0.937 (inactive),-2.06 (inactive),-1.43
COCCOC(=O)N1C(=O)[C@@]2(c3cc(C#CCCO)ccc31)[C@H](c1ccc(O)cc1)N1[C@H](c3ccccc3)[C@H](c3ccccc3)OC(=O)[C@H]1[C@@H]2C(N)=O,-0.595 (inactive),0.501,6.55 (inactive),1.15 (inactive),0.152 (inactive),0.311 (inactive),-0.218,0.712 (inactive),-0.952 (inactive),0.23
NC(=O)NCC#Cc1ccc2c(c1)[C@]1(C(=O)N2)[C@H](C(=O)NC[C@H](O)c2ccccc2)[C@H]2C(=O)O[C@H](c3ccccc3)[C@H](c3ccccc3)N2[C@@H]1c1ccc(O)cc1,-0.765 (inactive),-0.149,0.397 (inactive),-0.0004 (inactive),2.63 (inactive),-0.048 (inactive),-0.0546,1.3 (inactive),0.02 (inactive),0.404
[N-]=[N+]=NCc1ccccc1[C@H]1OC(c2ccc(OCCCO)cc2)=N[C@@]1(CCS(=O)(=O)c1ccccc1)C(=O)N1CCOCC1,-0.0978 (inactive),1.08,24.4 (active),9.51 (active),1.76 (inactive),0.885 (inactive),-0.362,1.24 (inactive),2.19 (inactive),1.98
O=C1C2C=CC(C(O)c3ccc(F)cc3)N(Nc3ccccc3)C2C(=O)N1c1ccccc1 (stereo not given),-0.789 (inactive),0.374,10.2 (active),2.02 (inactive),0.0089 (inactive),1.24 (inactive),-0.931,-1.77 (inactive),-3.42 (inactive),-1.96
C=CCOC(=O)[C@@H]1[C@H]2C(=O)O[C@H](c3ccccc3)[C@H](c3ccccc3)N2[C@H](c2ccc(OCCOC(=O)[C@@H]3C[C@@H]4C(=O)NCC(=O)N4[C@@H]3c3cccc(OCCO)c3)cc2)[C@@]12C(=O)Nc1ccc(I)cc12,-0.407 (inactive),0.42,2.11 (inactive),0.636 (inactive),1.64 (inactive),0.572 (inactive),-0.5,1.72 (inactive),1.19 (inactive),1.37
C=CCC(OC(C)=O)[C@@H]1[C@@H](N(Cc2ccc(-c3ccccc3)cc2)C(=O)Cc2ccc(OC)cc2)c2cc(OCCCO)ccc2N1C(=O)c1ccc2ccccc2n1 (stereo not given in full),0.165 (inactive),0.167,2.27 (inactive),0.925 (inactive),-0.165 (inactive),1.02 (inactive),0.751,-2.73 (inactive),1.41 (inactive),2.5
O=C1C2C=CC(C(O)c3ccc(B(O)O)cc3)N(Nc3ccccc3)C2C(=O)N1c1ccccc1 (stereo not given),-1.52 (inactive),0.0315,1.07 (inactive),-0.447 (inactive),0.977 (inactive),-0.447 (inactive),0.64,-3.57 (inactive),-5.02 (inactive),-7.63
Cc1ccc(F)cc1S(=O)(=O)N[C@@H]1CCN(Cc2ccc(-c3ccccc3)cc2)C1,-19.4 (active),0.121,13 (active),2.34 (inactive),0.349 (inactive),1.41 (inactive),-0.275,0.335 (inactive),-1.62 (inactive),-1.57
CCCCCN1CC=CC23O[C@@H]4/C=C\CCC(C)OC(=O)C4[C@H]2C(=O)N(CCCCCO)[C@@H]3C1=O (stereo not given in full),2.65 (inactive),-0.493,0.42 (inactive),-0.524 (inactive),-0.935 (inactive),-0.875 (inactive),0.832,1.03 (inactive),-0.177 (inactive),1.45
